# PubChem BioAssay
# Calls of active or inactive are those of the source. No rule for the calls is given here.
# Test: Brca1-Bard1 BiLC signal decrease – luminescence, single concentration, counter-screen for Mdm2/MdmX interaction inhibitor project, confirmation (AID 504668)
# Conditions: Brca1/Bard1 bimolecular luciferase complementation counterscreen, at 8 µM, active compounds read high
row,Compound,inhibition
1,CCN1CCN(C(c2ccc(C(F)(F)F)cc2)c2ccc3cccnc3c2O)CC1 (stereo unspecified),31.2% (active)
2,Brc1ccc2ncnc(NCc3cccnc3)c2c1,26.8% (active)
3,CC(C)(c1ccccc1)c1ccc(OCC(O)CNC2CCN(Cc3ccccc3)CC2)cc1 (stereo unspecified),35.2% (active)
4,Nc1nonc1-n1nnc(C(=O)N/N=C/c2cc(Br)ccc2O)c1CNc1ccccc1,30.5% (active)
5,CCOc1ccc(C(=O)O/N=C(\N)c2ccccn2)cc1,33% (active)
6,COc1cccc2sc(N(CCCN(C)C)C(=O)C(c3ccccc3)c3ccccc3)nc12,24.8% (active)
7,O=C(O)c1cccc(COc2ccc3c(c2)CCC3)c1,24.1% (active)
8,C=CCc1cccc(/C=N/NC(=O)C(C)Nc2cccc(C)c2)c1O (stereo unspecified),34.9% (active)
9,Cc1ccc2occ(/C=N/NC(=O)c3ccccc3C)c(=O)c2c1,34.4% (active)
10,O=C1c2ccccc2S(=O)(=O)N1Cc1nc2ccccc2s1,32.9% (active)
11,C/C(=N\NC(=O)c1c(C)nc2ccccn12)c1ccc(O)cc1O,33.7% (active)
12,Cc1ccc2oc(/N=C(\N)NC(=O)C(C)(C)C)nc2c1,31.8% (active)
13,COc1ccc(-c2cn[nH]c2-c2ccc(OC)cc2)cc1,35.1% (active)
14,O=C(/C=C/c1ccccc1)NC(NC(=S)Nc1cccc(Cl)c1)C(Cl)(Cl)Cl (stereo unspecified),25.6% (active)
15,CCN1C(=O)C(=Cc2cccc(OC)c2Oc2ccc([N+](=O)[O-])cc2[N+](=O)[O-])SC1=S,27.9% (active)
16,CCC(=O)NC(c1ccc(C)cc1)c1ccc2cccnc2c1O (stereo unspecified),23.7% (active)
